Screening data as filed in PubChem BioAssay.
Only some compounds are listed: those with a hit (about 3.5% of all), similar ones and a draw of the others.
CHRM1 antagonist: human M1 muscarinic receptor antagonists, primary screen, CHO-K1 cells, Fluo-8 calcium fluorescence, 1536-well; inhibition, % at 3 µM; Muscarinic acetylcholine receptor M1 (Homo sapiens), P11229; 360,000 compounds, 1.3% hits; CHO-K1 hM1, ACh EC80 antagonist;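 active = percent inhibition above its own plate's cutoff, namely the mean of that plate's compound wells plus 3 SD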;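 also: peak over basal fluorescence ratio during 140 s after agonist addition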
Target sequence (P11229 whole entry, looked up): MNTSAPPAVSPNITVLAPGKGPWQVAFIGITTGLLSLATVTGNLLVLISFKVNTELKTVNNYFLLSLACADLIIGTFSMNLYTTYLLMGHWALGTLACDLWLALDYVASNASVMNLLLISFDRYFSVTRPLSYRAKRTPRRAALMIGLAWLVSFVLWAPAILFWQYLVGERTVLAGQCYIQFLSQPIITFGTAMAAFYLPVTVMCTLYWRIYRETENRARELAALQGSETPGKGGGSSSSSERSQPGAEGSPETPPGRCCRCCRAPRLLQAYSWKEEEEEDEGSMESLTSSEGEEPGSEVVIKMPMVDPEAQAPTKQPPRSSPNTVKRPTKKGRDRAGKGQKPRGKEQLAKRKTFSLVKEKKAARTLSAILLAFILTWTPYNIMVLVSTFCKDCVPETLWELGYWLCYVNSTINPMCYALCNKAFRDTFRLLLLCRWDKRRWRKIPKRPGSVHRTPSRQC
ATG4B inhibitor: ATG4B protease inhibitors, primary screen, biochemical, fluorescence, uHTS. ATG4B cleavage of LC3-PLA2, NBD-HPC fluorescence, 1 h. 340,000 compounds, 0.51% hits. Cysteine protease ATG4B (Homo sapiens), Q9Y4P1. inhibition, % at 8.33 µM. AID 504462, 2011; in the data active = inhibition above about 40%
SKN-1 block: suppressors of acrylamide-induced Pgst-4::GFP reporter in worms, primary screen, SKN-1 inhibitor project, whole organism, uHTS, GFP/RFP fluorescence ratio, strain VP596; C. elegans VP596 Pgst-4::GFP/RFP ratio, 24 h; inhibition, % at 21.8 µM; 360,000 compounds, 0.49% hits; AID 624304, 2012;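 active = interference check ratio from 0.5 to 1.5 plus GFP to RFP signal ratio inhibition reaching or exceeding a fixed threshold, cut at about 30% in these data, passing the limit was not always enough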
Myeloid diff 2: induction of myeloid progenitor differentiation, primary screen, cell-based, flow cytometry, MLPCN library | ER-HoxA9 myeloid progenitors, lysozyme-GFP differentiation | calls only at 10 µM | 360,000 compounds, 1% hits;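 active = normalized GFP-positive differentiation at or above the plate's own cutoff, the solvent-only control mean plus 3 SD; inconclusive = no clear call, values can overlap the other calls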;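 also: cells exposed to compound for four days before flow analysis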
CHRM1 agonist: human M1 muscarinic receptor agonists, primary screen, Fluo-8 calcium fluorescence, CHO-K1 cells, HTS; 360,000 compounds, 0.33% hits; activation, % at 3 µM; Muscarinic acetylcholine receptor M1 (Homo sapiens), P11229; AID 588814, 2011; CHO-K1 hM1, agonist mode; 0% DMSO, 100% acetylcholine EC100;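 active = activation above the run's mean compound activation plus 3 SD, cut at about 16% in these data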;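 also: peak over basal fluorescence ratio within a 140 s kinetic read after compound addition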
CHRM1 PAM: human M1 muscarinic receptor positive allosteric modulators, primary screen, CHO-K1 cells, Fluo-8 calcium fluorescence, 1536-well. Muscarinic acetylcholine receptor M1 (Homo sapiens), P11229. CHO-K1 hM1, ACh EC20; 0% = ACh EC20, 100% = maximal ACh. activation, % at 3 µM. 360,000 compounds, 0.088% hits; in the data active = activation above about 19%, passing the limit was not always enough
A number is an active result.

What do the screens show for `COc1cc(/C=N/N2C(=O)CSC2=S)ccc1O`?
CHRM1 antagonist: inactive; ATG4B inhibitor: inactive; SKN-1 block: inactive; Myeloid diff 2: inactive; CHRM1 agonist: inactive; CHRM1 PAM: inactive

What do the screens show for `CN(C)CCOC1c2ccccc2CCc2ccc3ccccc3c21` (stereo not given)?
CHRM1 antagonist: 53; ATG4B inhibitor: inactive; SKN-1 block: inactive; Myeloid diff 2: inactive; CHRM1 agonist: inactive; CHRM1 PAM: inactive

Results for O=C(Nc1ccc(-c2noc(CCc3ccccc3)n2)cc1)c1ccco1 ?
CHRM1 antagonist: inactive; ATG4B inhibitor: inactive; SKN-1 block: 44; Myeloid diff 2: inactive; CHRM1 agonist: inactive; CHRM1 PAM: inactive

How did Clc1ccc(C=Cc2ccccn2)c(Cl)c1 do in these assays?
CHRM1 antagonist: inactive; ATG4B inhibitor: inactive; SKN-1 block: 85; Myeloid diff 2: inactive; CHRM1 agonist: inactive; CHRM1 PAM: inactive

How did CNC(=O)c1cc(C(=O)c2ccc(C(F)(F)F)cc2)c[nH]1 do in these assays?
CHRM1 antagonist: inactive; ATG4B inhibitor: inactive; SKN-1 block: inactive; Myeloid diff 2: active; CHRM1 agonist: inactive; CHRM1 PAM: inactive

What do the screens show for `Cc1ccc(OCCNC(=O)C2CC(=O)N(Cc3ccccc3)C2)cc1` (stereo not given)?
CHRM1 antagonist: inactive; ATG4B inhibitor: inactive; SKN-1 block: inactive; Myeloid diff 2: inactive; CHRM1 agonist: inactive; CHRM1 PAM: inactive

Results for O=C(O)c1ccc2ccc3ccccc3c2c1 ?
CHRM1 antagonist: inactive; ATG4B inhibitor: inactive; SKN-1 block: 41.2; Myeloid diff 2: inactive; CHRM1 agonist: inactive; CHRM1 PAM: inactive

What do the screens show for `CCc1ccc2nc3nc(C)cc(C)c3c(N)c2c1`?
CHRM1 antagonist: inactive; ATG4B inhibitor: inactive; SKN-1 block: inactive; Myeloid diff 2: active; CHRM1 agonist: inactive; CHRM1 PAM: inactive

Results for COc1ccc(Oc2ccc(N/C=C3/CCCC3=O)cc2)cc1 ?
CHRM1 antagonist: inactive; ATG4B inhibitor: inactive; SKN-1 block: inactive; Myeloid diff 2: inactive; CHRM1 agonist: inactive; CHRM1 PAM: inactive

Results for O=C(c1ccccc1)N1N=C(c2ccc(F)cc2)CC1(O)C(F)(F)F (stereo not given) ?
CHRM1 antagonist: inactive; ATG4B inhibitor: inactive; SKN-1 block: inactive; Myeloid diff 2: inactive; CHRM1 agonist: inactive; CHRM1 PAM: inactive

How did Cc1oc(-c2ccc(Cl)cc2)nc1CN1CCC(C(=O)N2CCN(Cc3ccccc3)CC2)CC1 do in these assays?
CHRM1 antagonist: inactive; ATG4B inhibitor: inactive; SKN-1 block: inactive; Myeloid diff 2: inconclusive; CHRM1 agonist: inactive; CHRM1 PAM: inactive

Results for Cc1cc(C)n2nc(SCC(=O)NC(=O)c3ccccc3)nc2n1 ?
CHRM1 antagonist: inactive; ATG4B inhibitor: inactive; SKN-1 block: inactive; Myeloid diff 2: inactive; CHRM1 agonist: inactive; CHRM1 PAM: inactive

What do the screens show for `COc1ccc(-c2nn(-c3ccccc3)cc2/C=N/NC(=O)c2ccc(Br)o2)cc1`?
CHRM1 antagonist: 44; ATG4B inhibitor: inactive; SKN-1 block: inactive; Myeloid diff 2: inactive; CHRM1 agonist: inactive; CHRM1 PAM: inactive

Results for CCOC(=O)N1CCN(C(=O)CSCC(=O)Nc2nc(-c3ccc4c(c3)OCO4)cs2)CC1 ?
CHRM1 antagonist: inactive; ATG4B inhibitor: inactive; SKN-1 block: inactive; Myeloid diff 2: inactive; CHRM1 agonist: inactive; CHRM1 PAM: inactive

How did CN(C)S(=O)(=O)c1cccc(NC(=O)c2cccc(S(=O)(=O)N3CCc4ccccc43)c2)c1 do in these assays?
CHRM1 antagonist: 34.4; ATG4B inhibitor: inactive; SKN-1 block: inactive; Myeloid diff 2: inactive; CHRM1 agonist: inactive; CHRM1 PAM: inactive

Results for CCCNC(=O)Cn1c(=O)/c(=C\c2ccc(-c3cccc([N+](=O)[O-])c3)o2)s/c1=C\C(=O)C(C)(C)C ?
CHRM1 antagonist: inactive; ATG4B inhibitor: inactive; SKN-1 block: inactive; Myeloid diff 2: active; CHRM1 agonist: inactive; CHRM1 PAM: inactive

How did COc1ccc(C2(c3ccc(OC)cc3)NC(=O)N(CC(=O)Nc3ccc(OC(F)F)cc3)C2=O)cc1 do in these assays?
CHRM1 antagonist: inactive; ATG4B inhibitor: inactive; SKN-1 block: inactive; Myeloid diff 2: inactive; CHRM1 agonist: inactive; CHRM1 PAM: inactive

How did CCOC(=O)C1=C(COC(=O)/C=C/c2cccc(OC)c2OC)NC(=O)NC1C (stereo not given) do in these assays?
CHRM1 antagonist: inactive; ATG4B inhibitor: inactive; SKN-1 block: inactive; Myeloid diff 2: inactive; CHRM1 agonist: inactive; CHRM1 PAM: inactive

What do the screens show for `CC(C)/C=C1\CC/C(=C\c2ccc(N(C)C)cc2)C1=O`?
CHRM1 antagonist: 46; ATG4B inhibitor: inactive; SKN-1 block: inactive; Myeloid diff 2: active; CHRM1 agonist: 52; CHRM1 PAM: inactive

Results for COc1ccc(NC(=O)CNc2ccccc2N2CCCC2=O)cc1S(=O)(=O)N1CCOCC1 ?
CHRM1 antagonist: inactive; ATG4B inhibitor: inactive; SKN-1 block: inactive; Myeloid diff 2: inactive; CHRM1 agonist: inactive; CHRM1 PAM: inactive

Results for COc1ccc(S(=O)(=O)c2cnc3ccc(OC)cc3c2N2CCC3(CC2)OCCO3)cc1 ?
CHRM1 antagonist: 28; ATG4B inhibitor: inactive; SKN-1 block: inactive; Myeloid diff 2: inactive; CHRM1 agonist: inactive; CHRM1 PAM: inactive

What do the screens show for `CCc1ccc(NC(=O)C2CCN(S(=O)(=O)c3ccc4c(c3)NC(=O)C(C)S4)CC2)cc1` (stereo not given)?
CHRM1 antagonist: 55.0; ATG4B inhibitor: inactive; SKN-1 block: inactive; Myeloid diff 2: inactive; CHRM1 agonist: inactive; CHRM1 PAM: inactive

What do the screens show for `O=C(Cn1nc(C(=O)O)c2ccccc2c1=O)Nc1cccc(S(=O)(=O)N2CCCCC2)c1`?
CHRM1 antagonist: 24; ATG4B inhibitor: inactive; SKN-1 block: inactive; Myeloid diff 2: inactive; CHRM1 agonist: inactive; CHRM1 PAM: inactive

Results for COc1ccc(Cn2cc(C(=O)O)c(=O)c3ccccc32)cc1 ?
ATG4B inhibitor: inactive; SKN-1 block: inactive; Myeloid diff 2: inactive

What do the screens show for `CC1c2cc3c(cc2CCN1CC(=O)Nc1ccccc1)OCCCO3` (stereo not given)?
CHRM1 antagonist: 33.0; ATG4B inhibitor: inactive; SKN-1 block: inactive; Myeloid diff 2: inactive; CHRM1 agonist: inactive; CHRM1 PAM: inactive

Results for COc1ccc(NC(=O)CN2C(=O)C(=O)N(C3CCCC3)C2=O)c(OC)c1 ?
CHRM1 antagonist: inactive; ATG4B inhibitor: inactive; SKN-1 block: inactive; Myeloid diff 2: inactive; CHRM1 agonist: inactive; CHRM1 PAM: inactive

Results for Cc1ccc2nc(NS(=O)(=O)c3cn(C)nc3C)sc2c1 ?
CHRM1 antagonist: inactive; ATG4B inhibitor: inactive; SKN-1 block: inactive; Myeloid diff 2: inactive; CHRM1 agonist: inactive; CHRM1 PAM: inactive
